Gal4-VP16 FLuc = VP16 counterscreen qHTS for inhibitors of ROR gamma transcriptional activity; actives 3.5% (n = 310,000); Drosophila S2 Gal4-VP16 UAS-luciferase, luminescence, 20 h; Potency, µM (series often up to 53.6 µM), for the others: at the highest dose activity, negative = inhibition, usual class: inhibitors;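 note: Gal4-VP16 expression switched on by copper sulfate through the metallothionein promoter; potency is the fitted concentration of half-maximal effect; % is set by controls: 0 for no effect and ±100 for the full control effect; nearly all actives have a fitted effect of over 50% in size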
RORgamma inh = qHTS for inhibitors of ROR gamma transcriptional activity; Nuclear receptor ROR-gamma (Mus musculus), P51450; Drosophila S2 Gal4-RORgamma UAS-luciferase reporter, 20 h; Potency, µM (titrated, usually from 53.6 µM), for the others: at the top dose activity change, negative = inhibition, hits mostly inhibitors; actives 5.4% (n = 310,000); note: potency is the fitted concentration of half-maximal effect; % is set by controls: 0 for no effect and ±100 for the full control effect; nearly all actives have a fitted effect of over 60% in size
Target sequence (P51450 whole entry, looked up, the tested form may be a part): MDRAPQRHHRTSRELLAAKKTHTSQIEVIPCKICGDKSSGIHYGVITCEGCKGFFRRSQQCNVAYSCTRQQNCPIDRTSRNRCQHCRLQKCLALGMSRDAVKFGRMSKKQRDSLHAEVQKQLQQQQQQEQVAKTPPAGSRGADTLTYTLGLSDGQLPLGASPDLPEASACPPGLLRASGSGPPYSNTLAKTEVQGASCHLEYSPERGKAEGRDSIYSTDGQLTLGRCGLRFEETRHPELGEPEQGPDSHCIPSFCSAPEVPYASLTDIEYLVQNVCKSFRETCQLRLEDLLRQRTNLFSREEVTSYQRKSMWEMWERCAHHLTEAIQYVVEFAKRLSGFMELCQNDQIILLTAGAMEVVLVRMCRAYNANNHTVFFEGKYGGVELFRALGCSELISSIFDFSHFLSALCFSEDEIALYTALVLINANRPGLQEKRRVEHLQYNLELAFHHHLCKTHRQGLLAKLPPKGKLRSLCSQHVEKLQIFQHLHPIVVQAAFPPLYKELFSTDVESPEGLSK
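Drosophila S2 cells stably expressing Gal4-DBD/mouse RORγ fusion under metallothionein promoter plus UAS-luciferase; compound 1 h, then 700 uM CuSO4 induction for 20 h at ambient temperature; inhibition read as reduced luminescence.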
ERG Ets-DNA blk = qHTS for Small Molecule Inhibitors of the ERG Ets/DNA interaction. Transcriptional regulator ERG (Homo sapiens), P11308. fluorescence polarization, His-ERG Ets domain / labelled DNA. Potency, µM (doses to about 76.9 µM), inactives show at the highest dose FP activity, negative = inhibition, hits mostly inhibitors. actives 0.028% (n = 370,000). AID 624246, 2012; active = well fitted inhibition curve with a large enough effect in the polarisation, with a control signal flat; inconclusive = small, poorly fitted or top-dose-only effect, or effect the other way, or a change in a side signal; inactive = no such curve, though single readings can be large or run the other way; the % refers to the polarisation;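 note: polarization taken with two DNA probes labelled with fluorescein and Texas red; potency is the fitted concentration of half-maximal effect; % of control where 0% means no effect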
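His-tagged ERG Ets domain (1 uM in the protein solution; 300mM KCl, 50mM Tris-HCl, 1mM EDTA, 1mM DTT, pH 7.5) received compound, then a probe mix of 5 nM fluorescein-DNA and 100nM Texas-615-DNA. Fluorescence polarization was read for both dyes.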
Giardia kill = Small Molecules that selectively kill Giardia lamblia: qHTS | activity change, % at 7.66 µM, hits read low | Giardia lamblia trophozoite viability | actives 0.15% (n = 340,000); in the data active = activity change below about -80%; inconclusive = between about -30% and that limit;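 note: parasites exposed to compound for two days anaerobically before the ATP read; % is set by controls: 0 for no effect and ±100 for the full control effect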
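Giardia trophozoites, 100 cells per well, were exposed to compounds for 48 hrs at 37 deg C under anaerobic conditions; viability was then read as ATP content by bioluminescence after 15-30 min at room temperature.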
Integrin act MD = qHTS for Activators of Integrin-Mediated Alleviation for Muscular Dystrophy; actives 0.064% (n = 350,000); Potency, µM (highest dose often 38.3 µM), for inactives: top-dose activation, actives largely listed as activators; alpha7betagal myoblasts, beta-gal FDG fluorescence, 48 h;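 note: potency is the fitted concentration of half-maximal effect; 100% = response of the positive control SU9516; nearly all actives have a fitted effect of over 60% in size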
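Alpha7betagal+/- myoblasts (passage 13) were plated 16-24 hr, then exposed to compounds (1:260 dilution of DMSO stock) for 48 hours at 37C. After MPER lysis, β-galactosidase reporter activity was read as FDG fluorescence (ex 480/em 540) after 30 minutes.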
The depositor's hits bear a star; ? = inconclusive; nt = not tested or not shown; [ ] = dose if it differs, or a comment. Many of the other results were omitted from the sample, so hits are more common in it than they were. Unless noted, calls come from the whole dose curve; as a rule, active = well fitted curve in the direction sought with a large enough effect; inconclusive = small, poorly fitted or top-dose-only effect, or another doubt; inactive = no such curve, though single readings can be large; an effect the other way counts as inactive or inconclusive.

SMILES | Gal4-VP16 FLuc | RORgamma inh | ERG Ets-DNA blk | Giardia kill | Integrin act MD
COc1ccc(C2=N[C@H](c3ccccc3)CO2)cc1 | -5.9%[96.6 µM] | 15.8µM* | nt | nt | nt
COc1ccccc1CNC(=S)NCCc1ccccc1 | ? | 2.51µM* | -1.1% | -12.3 | -8.9%
O=[N+]([O-])c1ccccc1/C=C/C=N/n1c(-c2ccccc2)n[nH]c1=S | 0.9% | 6.31µM* | -12.8% | -6.7 | -31.5%
COC(=O)CN1C(=O)CSc2ccc(S(=O)(=O)Nc3ccc(C(C)=O)cc3)cc21 | nt | nt | 6.8% | nt | nt
CN1C/C(=C/c2ccsc2)C(=O)/C(=C/c2ccsc2)C1 | ? | -96.5% | 1.2% | -4.0 | -63.6%
COc1ccc(-c2csc(N3CCC(c4ccccc4)C3)n2)cc1 (stereo not drawn) | -6.0% | 11.2µM* | -6.5% | 7.5 | -20.6%
C=CCn1c(SCC#N)nc2ccc(Cl)cc2c1=O | nt | nt | nt | -3.4 | nt
COc1ccccc1NC(=S)N(CCN1CCOCC1)Cc1ccccc1F | -21.8% | -20.9% | -0.6% | 2.1 | 10.5%
Cc1ccc(C2Nc3cccc4cccc(c34)N2)s1 | -19.9% | -19.5% | -7.3% | -13.2 | 3.16µM*
O=C1OC(=O)c2ccccc21 | 6.7% | -28.6% | nt | nt | nt
CCOC(=O)c1ccc(NC(=O)c2nc[nH]c2C(=O)N[C@H](C)c2ccccc2)cc1 | 7.08µM* | 2.82µM* | -1.9% | -6.7 | -45.5%
O=C(Nc1ccc(S(=O)(=O)Nc2nccs2)cc1)c1ccc(F)cc1 | 0.4% | 2.2% | -6.6% | -22.7 | -16.1%
COc1ccc(NC(=S)NCCc2ccccc2)c(C)c1 | 3.98µM* | 6.31µM* | -11.8% | -1.7 | 0.0%
CCOC(=O)c1ccc(N2C(=O)C=CC2=O)cc1 | 7.08µM* | 10.5% | -5.7% | -16.9 | -70.3%
CCOc1cccc(C2C=C(c3ccc4c(c3)OCO4)NC(c3ccc(Cl)cc3)N2)c1O (stereo not drawn) | nt | nt | nt | -18.6 | nt
O=C(/C=C/c1ccccc1Cl)Nc1ccc2c(c1)C(=O)NC2=O | -10.1% | -26.9% | 8.5% | -15.7 | 21.9%
COc1ccc(C(=O)NCc2nnc(SCC(=O)Nc3nc4ccc(C)cc4s3)o2)cc1OC | 7.94µM* | 7.94µM* | 2.1% | -8.9 | 30.5%
O=C1CC(c2ccccc2)CC(O)=C1C=Nc1ccccc1 (stereo not drawn) | 5.2% | 17.6% | 22.8% | 21.1 | -25.9%
Cc1ccc(NC(=O)c2ccc3c(c2)OCCO3)cc1C | ? | 5.01µM* | -7.7% | -17.6 | 13.8%
Cc1cccc(C(=O)Oc2ccc(/C=N/O)cc2)c1 | 2µM* | 5.62µM* | 28.9% | -3.4 | 12.5%
CC1=NN(C(=O)c2ccco2)C(O)(c2ccccc2)C1 (stereo not drawn) | 6.31µM* | 1.78µM* | -0.8% | -14.1 | -25.0%
COc1ccc(-n2c(=O)c3sc4ccccc4c3n(CC(=O)NC3CCCCC3)c2=O)cc1 | nt | nt | 0.5% | nt | nt
Cc1onc(-c2ccccc2)c1C(=O)N/N=C/c1ccc([N+](=O)[O-])s1 | 11.2µM* | 11.2µM* | nt | ? | -43.8%
Cc1ccc(NC(=S)N(CCN(C)C)C(C)c2ccco2)cc1C (stereo not drawn) | ? | 18.6% | -20.7% | -2.3 | -29.5%
O=C(Nc1ccc(S(=O)(=O)Nc2nccs2)cc1)c1ccccc1OC(F)F | nt | nt | 1.4% | 2.8 | 10µM*
SMILES | Gal4-VP16 FLuc | RORgamma inh | ERG Ets-DNA blk | Giardia kill | Integrin act MD
O=C(N/N=C/c1ccc(-c2ccccc2[N+](=O)[O-])o1)[C@H]1C[C@@H]1c1ccccc1 | 11.2µM* | ? | ? | -8.6 | -30.9%
CC1Cc2ccccc2N1C(=S)NC(=O)c1ccco1 (stereo not drawn) | 3.98µM* | 4.47µM* | 2.9% | -4.3 | 0.0%
Cn1cccc1/C=N/n1c(-c2ccc(C(C)(C)C)cc2)n[nH]c1=S | ? | 2.24µM* | -5.2% | 14.2 | 14.7%
Cc1ccc(NC(=S)NCC(C)CSc2ccc(Cl)cc2)cc1 (stereo not drawn) | ? | 2.82µM* | 3.9% | 1.3 | ?
CCSc1nc2ccccc2n1C(=O)/C=C/c1ccc(OC)c(OC)c1 | ? | 7.08µM* | 6.0% | 19.9 | -49.5%
Cc1ccc(N(C(=O)c2csnn2)C(C(=O)NC2CCCCC2)c2cccnc2)cc1 (stereo not drawn) | 2.2% | 18.6% | -4.0% | 7.2 | -27.6%
Cc1cc(C)cc(C(=O)/C=C2\NC(=O)CS2)c1 | 5.62µM* | 3.98µM* | 5.8% | 10.2 | ?
O=C(Nc1nnc(-c2ccco2)o1)c1cccc(Cl)c1 | 2.82µM* | 3.55µM* | -7.8% | 9.9 | -17.6%
O=C(Nc1nnc(SCc2ccc(F)cc2)s1)c1ccccn1 | 1.41µM* | 0.794µM* | -1.2% | 4.7 | -69.4%
C[C@H]1CCC[C@]2(C)C[C@H]3OC(=O)C(CN4CCCCCC4)[C@H]3C=C12 (stereo partly drawn) | -23.4% | ? | 23.3% | 12.7 | -69.4%
COc1cc(NC(=O)Cn2nc(C(F)(F)F)c3c2CCC3)cc(OC)c1OC | nt | nt | 5.0% | nt | nt
CCc1ccc(NC(=O)COc2ccc(/C=C(/C#N)c3nc4ccccc4[nH]3)cc2OC)cc1 | 3.16µM* | 2.82µM* | -0.7% | 10.2 | -5.5%
COc1ccc(C(=O)c2c3ccc([N+](=O)[O-])cc3[n+]([O-])n2CCCC(N)=O)cc1 | nt | nt | 5.4% | ? | -6.5%
O=C(CCCN1C(=O)/C(=C\c2cccc(Br)c2)SC1=S)Nc1cccnc1 | -4.9% | 0.9% | 4.9% | -8.4 | -53.2%
CCCn1c(NCc2ccccc2C)nc2ccccc21 | nt | nt | 2.3% | nt | nt
Cc1nn(-c2ccccc2)c(Cl)c1/C=N/Nc1nc2ccccc2[nH]1 | ? | ? | 1.3% | -8.1 | -23.5%
O=C(NCc1cc([N+](=O)[O-])ccc1O)c1cccnc1Sc1ccccc1 | 11.2µM* | 10µM* | -10.6% | -12.3 | 21.9%
Cc1cc(=O)[nH]c(N=N/C(=N/Nc2ccc(O)cc2)c2ccccc2)n1 | -1.1% | -7.3% | -8.4% | 2.1 | -31.9%
COCCNC(=S)N/N=C(\C)c1ccc2cc(OC)ccc2c1 | 1µM* | 1µM* | -6.0% | 7.5 | 24.6%
Cc1ccc(/C=C2\SC(=S)N(CCCC(=O)Nc3cccnc3)C2=O)cc1 | 2.24µM* | 6.31µM* | 13.0% | -15.8 | -50.1%
O=c1c(-c2ccc(Cl)cc2)nc2cnc(N3CCNCC3)nc2n1Cc1ccc(F)cc1 | -24.1% | -29.6% | nt | nt | nt
COC(=O)c1c(-c2ccccc2)[nH]c(-c2nccc3ccccc23)c1C(=O)OC | nt | nt | nt | nt | -5.7%
Cc1[nH]c2c(C)cccc2c1CCNC(=O)c1ccc2c(c1[N+](=O)[O-])C(=O)c1ccccc1C2=O | ? | 6.31µM* | -1.4% | 7.1 | -16.5%
c1ccc(C2Nc3ccccc3-c3nc4ccccc4n32)nc1 (stereo not drawn) | -8.7% | 8.91µM* | -2.4% | -11.1 | 0.4%
O=c1oc(-c2ccccc2)nc2c1C1(CCCCC1)Cc1ccccc1-2 | -1.2% | -25.1% | 6.6% | 36.0 | 0.0%

High-throughput results (PubChem)
